Source: PubChem BioAssay (National Center for Advancing Translational Sciences (NCATS))
HCV inh: blocks hepatitis C virus; Huh7.5.1 HCVcc-Cre infection, luciferase reporter, 44 h; Potency, µM (top dose mostly 41.8 µM), without a hit: top-dose activity change, negative = inhibition, actives largely listed as inhibitors; actives 3.4% (n = 340,000); further: potency means the concentration at half of the fitted maximal effect; on the % scale 0 is the no-effect control and ±100 the full control effect
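Cells (1,000/well) were plated 4 h before compound, then infected with HCVcc-Cre virus (~0.5 moi). After 44 h further culture, infection was read as luciferase luminescence following a 15 min substrate incubation at room temperature.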
HCMV inh: inhibitors of human cytomegalovirus. AID 1259415. activity change, negative = inhibition, % at 57.5 µM. HFF cells, HCMV-luciferase reporter, 72 h; hits give low values. actives 4.5% (n = 410,000); in the data active means activity change below about -60%; inconclusive means no clear call, values can overlap the other calls; inactive means above about -39%; further: on the % scale 0 is the no-effect control and ±100 the full control effect
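Two-dose cell screen: HFF monolayers treated with compounds and infected with luciferase-expressing HCMV at 1 PFU/cell, 72 h at 37C, then lysed for luciferase measurement.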
Pf growth 48h: P. falciparum growth inhibition at 48 hours (one generation); P. falciparum luciferase growth in erythrocytes, 48 h; actives 5.9% (n = 310,000); Potency, µM (top dose mostly 28.7 µM), inactives show top-dose activity change, negative = inhibition, actives largely listed as inhibitors; AID 504832; further: potency means the concentration at half of the fitted maximal effect; on the % scale 0 is the no-effect control and ±100 the full control effect
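In quantitative HTS format, infected erythrocytes bearing luciferase-reporter parasites were treated for a single generation at 37 C. Luminescence after adding detection reagent served as the growth measure.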
Pf growth 96h: inhibits malaria parasite growth, 96 h. P. falciparum luciferase reporter growth, 96 h. actives 6.9% (n = 320,000). Potency, µM (series often up to 28.7 µM), without a hit: at the top dose activity change, negative = inhibition, hits mostly inhibitors; further: potency means the concentration at half of the fitted maximal effect; on the % scale 0 is the no-effect control and ±100 the full control effect
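Parasite growth measured via integrated firefly luciferase reporter in P. falciparum. Infected erythrocytes at 2% hematocrit, 0.05% parasitemia final were treated 96 hours at 37 C under 5% CO2, and luminescence was read.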
Shiga toxin inh: blocks Shiga toxin action in Vero cells; inhibition, % at 38.7 µM; Vero cells, Shiga toxin protein synthesis inhibition reporter; actives 9.2% (n = 290,000); in the data active means inhibition mostly above about 28%, no sharp cut-off; inactive means mostly below about 43%; further: 0% is about no effect
Cycloheximide cs: affects cycloheximide protein synthesis inhibition readout, counter-screen | cell reporter, cycloheximide protein synthesis inhibition counterscreen | max response, % | actives 12% (n = 300,000); in the data active means max response mostly above about 13%, no sharp cut-off; inactive means mostly below about 14%; further: read at 38.3 µM for the half of the compounds with a filed dose; 0% is about no effect
Starred values were filed as active, the others as inactive; u = inconclusive; x = no result given; [ ] = dose if it differs, or a comment. Shown are actives, neighbours in structure and some others; about 21% of the full set was active somewhere. Unless noted, the call rests on the fitted dose curve; in most records, active means well fitted inhibition curve with a large enough effect; inconclusive means small, poorly fitted or top-dose-only effect, or another doubt; inactive means no such curve, though single readings can be large or run the other way.

SMILES	HCV inh	HCMV inh	Pf growth 48h	Pf growth 96h	Shiga toxin inh	Cycloheximide cs
COc1ccc(-c2c(C)nn3c(C(F)(F)F)cc(-c4ccc(Br)cc4)nc23)cc1	x	-21	x	x	x	x
S=C(Nc1ccc(Cl)cc1)NC1CC2CCCC(C1)N2C1CC1 (centres undefined)	-26%	3	10µM*	10µM*	-6	-5
Cc1c(NS(=O)(=O)c2cccc(C(=O)NCc3cccc(Cl)c3)c2)c(=O)n(-c2ccccc2)n1C	18%	2	x	x	x	x
CC(=O)Nc1ccc(N=Cc2ccc(OCc3ccccc3)cc2)cc1	25%	54	4%	11%	68*	35*
Cc1cc(C)c(NC(=O)COc2nc3ccccc3nc2C)c(C)c1	11µM*	u	9%	31%	-10	2
O=C(Nc1cc(Cl)cc(Cl)c1)c1cccc(OC(F)F)c1	u	-75*	x	u	17	15*
CCCCOC(=O)N/N=C/C=C/c1ccccc1	1%	37	60%	u	13*	21*
CCNC(=O)COc1ccc(C=O)cc1OC	3%	-86*	14%	-20%	5	8
c1ccc(Cn2c(NCc3ccncc3)nc3ccccc32)cc1	-3%	9	58%	384%	52*	26*
C=CCS(=O)(=O)N1CCCC(N(C)CCc2ccc(OC)c(OC)c2)C1 (centres undefined)	5%	-7	u	5.2µM*	7	-1
C=CCn1c(NCc2ccccc2O)nc2ccccc21	-11%	31	u	u	x	22*
C=C(C)[C@H]1CC=C(C)C(=O)C1	18%	-14	19%	40%	x	x
CCCS(=O)(=O)N1CCN(Cc2ccc3c(c2)c2ccccc2n3CC)CC1	u	4	9.3µM*	35%	-12	-1
O=C(CNC(=O)c1ccc2c(c1)OCO2)Nc1cccc(Br)c1	-5%	32	6%	0%	x	x
Nc1nonc1C(=O)N/N=C/c1ccc([N+](=O)[O-])o1	u	u	u	u	76*	44*
O=C(CCC(=O)Nc1cccc(Cl)c1)N/N=C/c1cc([N+](=O)[O-])ccc1O	-17%	16	u	60%	17	1
Cc1ccc(C(c2ccc(C)o2)c2cccc([N+](=O)[O-])c2O)o1	8%	1	7.4µM*	4.7µM*	-9	-2
O=C(N/N=C/c1cc2c(cc1Cl)OCO2)c1ccc2c(c1)OCCO2	-20%	-15	0%	u	70*	42*
C=CCn1c(NCc2cc(Cl)ccc2O)nc2ccccc21	u	57	u	u	-6	1
CCCCC(=O)N(c1ccc(C(=O)O)cc1)c1nc(-c2ccc(Cl)cc2)c(CC)s1	2%	-15	2.3µM*	u	9	-5
COc1cc2c(C(=O)N(C)c3cc(Cl)ccc3OC)cn(CC(C)C)c(=O)c2cc1OC	x	-61*	x	x	x	x
CCN1CCc2nc(NC(=O)c3ccc4c(c3)OCCO4)sc2C1	-16%	51	140%	96%	98*	33*
COc1ccc2nc(N(CCN(C)C)C(=O)c3ccc4ncsc4c3)sc2c1	x	36	x	x	x	x
COc1ccc(C(=O)C2CCCN(Cc3cc(Cl)ccc3O)C2)c(OC)c1 (centres undefined)	11µM*	-26	u	16%	-10	-1
CCOC(=O)N1CCC(NC(=O)C2CCN(C(=O)c3cc4sccc4n3CC)CC2)CC1	-15%	u	u	-25%	-3	-4
SMILES	HCV inh	HCMV inh	Pf growth 48h	Pf growth 96h	Shiga toxin inh	Cycloheximide cs
Cc1ccn2c(=O)cc(COc3ccc(NC(=O)c4ccccc4F)cc3)nc2c1	x	1	x	x	x	x
O=C(CCCC(=O)Nc1ccccc1Br)N/N=C/c1c(F)cccc1Cl	9%	0	7%	6%	-11	-4
CC(=O)N1c2ccc(S(=O)(=O)N3CCC(C(=O)NC4CCCCC4)CC3)cc2CC1C (centres undefined)	20%	-36	u	u	11	3
CCOC(=O)c1c(C=O)c(C)n(Cc2ccc(C)cc2)c1C	3.2µM*	-1	x	u	26	4
CCN(CC)S(=O)(=O)c1cc(C(=O)OC(C)C(=O)NCc2ccco2)ccc1C (centres undefined)	-5%	0	u	u	x	x
CCCCN(CCCC)CCNC(=O)CSCc1ccc(C)cc1	-9%	u	u	0%	17	-1
COC(=O)C1CCN(C(=O)Cc2ccc(OC)c(OC)c2)CC1	-18%	-1	5%	13%	-2	6
O=C1CN(C(=O)COc2ccc(Cl)c(Cl)c2)c2ccccc2N1	-2%	-66*	13µM*	3.3µM*	x	x
COc1ncnc2c1ncn2CCCN1CCN(Cc2ccc(C)cc2)CC1	x	-13	x	x	x	x
CCN1C(=O)/C(=C\c2nc3ccccc3c(=O)n2-c2ccccc2)c2ccccc21	6%	-99*	10µM*	-2%	-11	-3
CC(C)OCCCN1CC(=O)N2C(c3cccc([N+](=O)[O-])c3)c3[nH]c4ccccc4c3C[C@H]2C1=O (some centres undefined)	-16%	54	8.3µM*	u	-5	0
Cc1nc2ccccn2c1C(=O)N/N=C/c1ccc([N+](=O)[O-])cc1	-7%	x	12%	11%	-6	0
CC(=O)c1cccc(S(=O)(=O)Nc2cccc(S(=O)(=O)NC3=NCCC3)c2)c1	7%	-84*	8%	24%	-6	-2
O=C(CN1C(=O)c2ccccc2S1(=O)=O)c1ccc2c(c1)OCCO2	23%	-98*	u	-19%	-20	-5
N#Cc1cnn2c(-c3ccc(Cl)cc3Cl)ccnc12	u	-14	u	-27%	-14	-6
COc1ccc(-n2c(/C=C3\C(=O)N(C)c4ccccc43)nc3ccccc3c2=O)cc1	-14%	-19	6.6µM*	12µM*	-10	-3
CCCCn1c(N)c(N(CCOC)C(=O)CCS(=O)(=O)c2ccc(Cl)cc2)c(=O)[nH]c1=O	9%	0	-8%	u	x	x
O=C(N/N=C\c1cc2c(cc1Cl)OCO2)c1cccs1	-9%	38	64%	44%	69*	26*
COc1cccc(C(=O)/C=C/Nc2ccc(S(=O)(=O)Nc3ncccn3)cc2)c1	4%	1	30%	u	103*	43*
CC1=C(/C=C/c2ccccc2)CCN(C)C1	x	42	u	u	47	33*
Cc1nc(-c2ccc(F)cc2)c(CC(=O)N(C)CC(=O)Nc2ccccc2Cl)s1	0%	-23	-15%	13µM*	x	x
CCOC(=O)CN1C(=O)N[C@@H](c2cccc(C(F)(F)F)c2)C(C(=O)OC)=C1C	16%	0	x	x	x	x
COc1ccc(CCC(=O)NC2CC(=O)N(c3ccc(F)cc3)C2)cc1 (centres undefined)	x	-5	x	x	x	x
CCCCc1nc2cc(C(=O)N3CCNC(=O)C3CC(=O)OC)ccc2o1 (centres undefined)	x	-24	29%	u	8	15*
COc1ccccc1OCC(=O)Nc1nc(C)c(C)s1	u	-13	174%	u	91*	27*
O=C(CCn1c2c(c3ccccc31)CCCC2)NNC(=O)c1ccc(Cl)c([N+](=O)[O-])c1	10µM*	-29	-9%	-11%	49	-2
O=C1CCN(C(=O)CSc2ccc(Cl)cc2)N1	10%	-2	8%	u	-11	-1
COc1ccc(C(=O)Nc2cccc(S(C)(=O)=O)c2)cc1OC	5%	28	7%	-11%	16	9
